This is part of a sample that, as a whole, favours compounds with a hit. Of some 83,000 tested, about 20% had one in any assay.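 48-hour exposure, single concentration, 96-well plates; percent growth endpoint where 0 means no net growth. Active: below 10.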 Unmarked numbers belong to inactive results. Calls of active or inactive are those of the source.

Test systems include NCI-H23 lung; NCI-H226 lung; NCI-H322M lung; HOP-62 NSCLC; NCI-H460 lung; HOP-92 NSCLC; NCI-H522 lung; A549/ATCC NSCLC; 786-0 renal.
Common to all, as to test: NCI-60 one-dose screen, 48 h (100 = growth as untreated, 0 = no growth, -100 = all killed)
Common to all, as to conditions: 10 µM unless noted

With `CCNCCNc1cc(-c2ccc(C(=O)OC)cc2)c(C#N)c2nc3ccccc3n12`, the growth in the assay with NCI-H23 lung is 66.6%; in the assay with NCI-H226 lung, 87.8%; in the assay on NCI-H322M lung it was 43.7%; in the assay on HOP-62 NSCLC it was 68.4%; with NCI-H460 lung it was 4.26% (active); in the assay with HOP-92 NSCLC, 71%. The growth is 32.3% with NCI-H522 lung, 11.9% in the assay on A549/ATCC NSCLC and 44.2% in the assay with 786-0 renal.
In the case of `CN1C[C@@H](c2ccc(Cl)cc2)[C@]2(NC(=S)N(c3ccccc3)C2=O)[C@@]12C(=O)NC1C=CC(Br)=C[C@H]12` (stereo not given in full), the growth in the assay on NCI-H23 lung was 76.1%; in the assay on NCI-H226 lung it was 66%; with NCI-H322M lung, 77.4%; in the assay on HOP-62 NSCLC it was 79.5%; in the assay on NCI-H460 lung, 65.5%; in the assay on HOP-92 NSCLC it was 19.7%. For the same molecule, the growth is 49.3% in the assay with NCI-H522 lung, 56.9% in the assay with A549/ATCC NSCLC and 54.3% in the assay on 786-0 renal.
On to `[2H]c1nc(Nc2ncc(F)c(-c3cc(F)c4nc(C)n(C(C)C)c4c3)n2)c([2H])c([2H])c1CN1CCN(C([2H])([2H])C([2H])([2H])[2H])CC1`, for which the growth in the assay on NCI-H23 lung is 50.6%; with NCI-H226 lung it was 49.1%; in the assay with NCI-H322M lung it was 44.6%; in the assay on HOP-62 NSCLC, 47%; with NCI-H460 lung, 53.1%; in the assay on HOP-92 NSCLC, 66.9%. The figures for the growth in the assay with NCI-H522 lung, in the assay with A549/ATCC NSCLC and in the assay on 786-0 renal were 58.1%, 38.8% and 39%, respectively.
As for `NC(N)=N/N=C/CO`, the growth in the assay on NCI-H23 lung was 103%; in the assay with NCI-H226 lung, 99%; with NCI-H322M lung, 99.7%; in the assay on HOP-62 NSCLC, 105%; in the assay on NCI-H460 lung, 104%; with HOP-92 NSCLC, 108%. In addition, the growth was 106% in the assay with NCI-H522 lung, 97.9% with A549/ATCC NSCLC and 99.9% in the assay with 786-0 renal.
Take `C=CCN1C(=O)[C@]2(SC1=S)[C@H](c1cccc(Cl)c1)CN(C)[C@]21C(=O)NC2C=CC(Cl)=C[C@H]21` (stereo not given in full): the growth was 45.7% in the assay on NCI-H23 lung; 43.4% with NCI-H226 lung; 87.2% in the assay on NCI-H322M lung; 63.9% in the assay with HOP-62 NSCLC; 55.3% in the assay on NCI-H460 lung; -6.48% (active) with HOP-92 NSCLC. The growth was 41.3% in the assay with NCI-H522 lung, 41.9% in the assay on A549/ATCC NSCLC and 24.8% in the assay with 786-0 renal.
Turning to `CN(C)CCCCNc1ccc(NCCCCN(C)C)c2c1C(=O)c1c(O)ccc(O)c1C2=O`, the growth in the assay on NCI-H23 lung is -68.5% (active); in the assay with NCI-H226 lung, 102%; in the assay with NCI-H322M lung, 56.1%; in the assay on HOP-62 NSCLC, 69.4%; in the assay on NCI-H460 lung, -79.1% (active); with HOP-92 NSCLC, 40.6%. Besides, the growth in the assay with NCI-H522 lung was -77.9% (active); in the assay on A549/ATCC NSCLC, -82.9% (active); with 786-0 renal it was -75.1% (active).
Consider `C=C1c2c(C)nn(-c3ccc(N)cc3)c2N(C)C23CC1C1(C)c4c(C)nn(-c5ccc(N)cc5)c4N(C)C(C)(CC12)C3` (stereo not given), for which the growth was 93.6% with NCI-H23 lung; 71.2% in the assay with NCI-H226 lung; 92.1% in the assay on NCI-H322M lung; 88.3% in the assay with HOP-62 NSCLC; 57.2% in the assay with NCI-H460 lung; 90.2% in the assay on HOP-92 NSCLC. The results for the growth in the assay on NCI-H522 lung, with A549/ATCC NSCLC and with 786-0 renal were 62.3%, 50.1% and 81.1%, respectively.
For the molecule `Cc1ccc(/C(=N\N=C(N)N)c2ccccc2)cc1`, the growth in the assay on NCI-H23 lung is 16.6%; in the assay on NCI-H226 lung, -4.14% (active); in the assay with NCI-H322M lung it was 56.6%; in the assay on HOP-62 NSCLC, -30.4% (active); with NCI-H460 lung it was 2.74% (active); in the assay with HOP-92 NSCLC, 27.3%. For the same molecule, the growth was -11.8% (active) in the assay with NCI-H522 lung, 16.9% in the assay with A549/ATCC NSCLC and -70.3% (active) with 786-0 renal.
In the case of `COc1ccc(-c2nnc(-c3ccc4c(c3)nc(-c3ccccc3)n4C3CCCCC3)o2)cc1`, the growth in the assay on NCI-H23 lung was 62.5%; in the assay on NCI-H226 lung it was 46.4%; in the assay with NCI-H322M lung, 87%; in the assay on HOP-62 NSCLC it was 50.5%; with NCI-H460 lung, 64.4%; in the assay on HOP-92 NSCLC, 57%. Moreover, the growth in the assay on NCI-H522 lung is 17.6%; in the assay on A549/ATCC NSCLC, 50.3%; in the assay with 786-0 renal, 77.5%.
For the molecule `CN1C(=O)CCC(N2C(=O)c3cccc(NCCOCCOCCNC(=O)c4cc5c(o4)C(=O)c4ccccc4C5=O)c3C2=O)C1=O` (stereo not given), the growth in the assay with NCI-H23 lung is -52.7% (active); with NCI-H226 lung, -72.1% (active); in the assay with NCI-H322M lung it was -93% (active); in the assay with HOP-62 NSCLC it was -59.1% (active); in the assay on NCI-H460 lung it was -73.1% (active); in the assay on HOP-92 NSCLC it was 65%. The values for the growth in the assay on NCI-H522 lung, in the assay with A549/ATCC NSCLC and with 786-0 renal were -35% (active), -45% (active) and 8.13% (active), respectively.
Take `CN=C1C=CC(=C(c2ccc(N(C)C)cc2)c2ccc(N(C)C)cc2)C=C1`: the growth in the assay on NCI-H23 lung was -8.66% (active); with NCI-H226 lung it was 6.94% (active); in the assay with NCI-H322M lung, -25.8% (active); with HOP-62 NSCLC, -23.4% (active); with NCI-H460 lung, -49.4% (active); with HOP-92 NSCLC it was -39.1% (active). Besides, the growth in the assay on NCI-H522 lung is -36.8% (active); in the assay with A549/ATCC NSCLC it was -23.6% (active); with 786-0 renal, -63.1% (active).
Consider `C#CC[C@H](N)C(=O)O`, for which the growth is 103% [20 µM] in the assay on NCI-H23 lung; 106% [20 µM] in the assay with NCI-H226 lung; 97.8% [20 µM] in the assay on NCI-H322M lung; 94.4% [20 µM] in the assay on HOP-62 NSCLC; 104% [20 µM] with NCI-H460 lung; 87.3% [20 µM] with HOP-92 NSCLC. Also, the growth in the assay on NCI-H522 lung was 89.2% [20 µM]; in the assay with A549/ATCC NSCLC, 99% [20 µM]; in the assay on 786-0 renal, 98.1% [20 µM].
Regarding `C[C@H]1[C@H](C)CC[C@]2(C(=O)N3CCN(C)CC3)CC[C@]3(C)C(=CC[C@@H]4[C@@]5(C)C/C(=C/c6cccnc6)C(=O)C(C)(C)[C@@H]5CC[C@]43C)[C@H]12`, the growth in the assay on NCI-H23 lung is -51.2% (active); with NCI-H226 lung it was -57.2% (active); in the assay on NCI-H322M lung, -52.8% (active); with HOP-62 NSCLC it was -95.9% (active); in the assay on NCI-H460 lung, -65.1% (active); with HOP-92 NSCLC, -81.7% (active). Also, the growth in the assay with NCI-H522 lung was -79.3% (active); with A549/ATCC NSCLC, -73.7% (active); in the assay with 786-0 renal, -85% (active).
As for `CC(C)OCCCNCC(=O)Nc1ccc(S(=O)(=O)c2ccc(NC(=O)CNCCCOC(C)C)cc2)cc1`, the growth with NCI-H23 lung is 101%; in the assay with NCI-H226 lung, 104%; with NCI-H322M lung, 118%; with HOP-62 NSCLC, 85.9%; in the assay with NCI-H460 lung, 94.9%; in the assay on HOP-92 NSCLC it was 50.2%. The growth is 93.3% in the assay with NCI-H522 lung, 106% with A549/ATCC NSCLC and 93.5% in the assay on 786-0 renal.
As to `CC/C=C/[C@@H]1C=C[C@@H]2CCC[C@H]2[C@@H]1CC[C@H](O)[C@H](C)N`, the growth in the assay on NCI-H23 lung is -63.4% (active); in the assay on NCI-H226 lung, 91.5%; with NCI-H322M lung, -35.4% (active); in the assay with HOP-62 NSCLC, -89.7% (active); in the assay with NCI-H460 lung, -83.1% (active); with HOP-92 NSCLC it was 12%. For the same molecule, the growth in the assay on NCI-H522 lung is -56.9% (active); with A549/ATCC NSCLC it was 3.8% (active); in the assay with 786-0 renal, -92.4% (active).
